TGFb inhibitor – qHTS for Inhibitors of TGF-b. hit rate 1.2% among 410,000. Potency, µM (doses to about 46.1 µM), for inactives: at the highest dose activity, negative = inhibition, hits mostly inhibitors. AID 588855, 2011. HepG2 CAGA-GFP TGF-b/SMAD3 reporter, GFP fluorescence, 18 h; TGF-beta stimulated, 500 pg/mL final; further: on the % scale 0 is the no-effect control and ±100 the full control effect; nearly all actives have a fitted effect of over 65% in size
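Smad-responsive CAGA-GFP expression was quantified in HEPG2 cells exposed to compounds and 500 pg/mL final TGF-beta for 18 h at 37 degrees C; unstimulated wells defined full inhibition.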
DT40 TDP1 no CPT – qHTS for Inhibitors of human tyrosyl-DNA phosphodiesterase 1 (TDP1): qHTS in cells in absence of CPT | DT40 Tdp1-/- hTDP1 cells, no CPT, ATP luminescence, 48 h | Potency, µM (top dose mostly 46.2 µM), without a hit: top-dose activity change, negative = growth inhibition, hits mostly inhibitors | hit rate 15% among 420,000; further: on the % scale 0 is the no-effect control and ±100 the full control effect; nearly all actives have a fitted effect of over 55% in size
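Compound effects on proliferation are scored in DT40 Tdp1-/-;hTDP1 cells in the absence of CPT. ATP levels (CellTiter-Glo luminescence) are recorded after a ≥48 hr, 37 °C incubation.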
S2 tox – Viability Counterscreen for Primary qHTS for Inhibitors of ATXN expression | hit rate 0.49% among 400,000 | Potency, µM (highest dose often 56.7 µM), actives largely listed as cytotoxic | AID 651635, 2014 | S2 cells (HEK-293 line with an ATXN2-luciferase reporter) viability, CellTiter-Fluor protease fluorescence, 24 h; further: nearly all actives have a fitted effect of over 40% in size
HepG2 tox – qHTS for Inhibitors of TGF-b: Cytotox Counterscreen. HepG2 CAGA-GFP viability, ATP luminescence, 18 h. Potency, µM (titrated, usually from 46.1 µM), without a hit: at the top dose activity change, negative = cytotoxicity, actives largely listed as cytotoxic. hit rate 0.76% among 410,000. AID 588856, 2011
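CellTiter-Glo luminescence gave cytotoxicity after 18 hours at 37 degrees C. The cells were HepG2 CAGA-GFP in 1% FBS DMEM, stimulated with 500 pg/mL TGF-beta after compound addition. %Activity was normalised to no-cell wells (complete cell-killing) and DMSO (no toxicity), and curves were fitted and classified.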
TDP1 cell CPT – qHTS for Inhibitors of human tyrosyl-DNA phosphodiesterase 1 (TDP1): qHTS in cells in presence of CPT. chicken DT40 Tdp1-/-;hTDP1 cells + 20 nM CPT, ATP luminescence, 48 h. Potency, µM (series often up to 46.2 µM), without a hit: at the highest dose activity change, negative = growth inhibition, actives largely listed as inhibitors. hit rate 12% among 420,000; further: on the % scale 0 is the no-effect control and ±100 the full control effect; nearly all actives have a fitted effect of over 55% in size
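Chicken DT40 Tdp1-/- cells complemented with human TDP1, 400 cells/well, exposed to compounds plus 20 nM camptothecin for at least 48 h at 37 C; viability read as ATP content by CellTiter-Glo luminescence.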
ATXN2 expr inh – Primary qHTS for Inhibitors of ATXN expression; Potency, µM (titrated, usually from 57 µM), for inactives: at the highest dose activity change, negative = inhibition, usual class: inhibitors; hit rate 0.72% among 360,000; HEK-293 ATXN2-luciferase reporter, luminescence, 24 h; AID 1745845, 2022; further: on the % scale 0 is the no-effect control and ±100 the full control effect; nearly all actives have a fitted effect of over 55% in size
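qHTS (up to 57 uM final) was run with 24 h compound exposure of reporter cells at 37 °C. Each well was multiplexed: SteadyGlo luminescence measured ATXN2-luciferase expression after a fluorogenic Gly-Phe-AFC viability readout (25 uM final).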
Starred values were filed as active, the others as inactive; i = inactive; ? = inconclusive; · = not tested or not shown; ! = repeats disagree; [ ] = another dose, or the depositor's remark. Shown are actives, neighbours in structure and some others; about 17% of the full set was active somewhere. The call rests on the fitted dose curve; in most records, active means well fitted curve in the direction sought with a large enough effect; inconclusive means small, poorly fitted or top-dose-only effect, or another doubt; inactive means no such curve, though single readings can be large; an effect the other way counts as inactive or inconclusive. Potency means the concentration at half of the fitted maximal effect.

SMILES	TGFb inhibitor	DT40 TDP1 no CPT	S2 tox	HepG2 tox	TDP1 cell CPT	ATXN2 expr inh
COc1ccc2c(C)c(Cl)c(=O)oc2c1	-1%	-13%	i	0%	-14%	-8%
Cc1cc(C)c2c(=O)n(CC(=O)NC3CCCC3)sc2n1	-16%	4.1µM*	i	4%	2.9µM*	29%
CC(=O)c1sc(NC(=O)c2ccccc2)nc1-c1ccccc1	-11%	-22%	i	-21%	-17%	15%
COC(=O)c1ccccc1-c1ccc(/C=N/NC(=O)c2cc3ccccc3o2)o1	?	15µM*	i	-8%	?	-7%
Cc1ccc(-n2ncc(C(=O)NCc3cccs3)c2C2CCN(C(=O)OC(C)(C)C)CC2)c(C)c1	?	?	i	-26%	?	?
COc1ccc(OC)c(NC(=O)C2CCCN(S(=O)(=O)c3cccc4nsnc34)C2)c1 (centres undefined)	-9%	16µM*	i	13µM*	16µM*	-8%
COc1ccc(CC(=O)NCc2ccccc2)cc1S(=O)(=O)N1CCOCC1	-13%	-28%	i	-12%	-7%	3%
Cc1nn(-c2ccccc2)c(=S)n1-c1ccccc1	0%	13µM*	i	-8%	21µM*	-4%
CCCN(C(=O)Cn1ncc2c1-c1ccccc1OC2)c1cccc(C)c1	-5%	16µM*	i	-3%	?	-19%
COc1ccc(OC)c2[nH]c(=O)c(CCNC(=O)c3cc4ccccc4o3)cc12	3%	?	?	0%	15µM*	-20%
CCn1c(SCCN2CCOCC2)nc2c1c(=O)n(C)c(=O)n2C	-14%	0%	i	2%	20%	1%
COc1cccc(CNC(=O)CCCN2C(=O)CSc3c2c(C)nn3-c2ccccc2)c1	-59%	?	i	-6%	?	-5%
COCCN(CCOC)S(=O)(=O)c1ccc(C(=O)Nc2c(C)n(C)n(-c3ccccc3)c2=O)cc1	0%	3%	i	-4%	1%	7%
COc1cc(NC(=O)c2cc(-c3ccccc3O)no2)cc(OC)c1OC	-11%	1.6µM*	?	-20%	2.3µM*	?
N#CC1(Cc2ccc(Cl)cc2)c2ccccc2C=CN1C(=O)c1ccccc1 (centres undefined)	15%	18µM*	i	8%	?	-14%
O=c1cc(Nc2ccc3c(c2)OCCO3)[nH]c(=O)n1C1CCCCC1	-11%	16µM*	?	-23%	15µM*	?
Nc1ncc(Br)cc1S(=O)(=O)NCCC(=O)NCCc1ccccc1	7%	-13%	i	1%	?	28%
CN(CCOc1ccccc1)c1ccc(S(=O)(=O)N2CCCCC2)cn1	?	21µM*	i	3%	?	2%
Cc1nc2c(nnn2Cc2ccccc2)c(=O)[nH]1	-15%	?	i	-13%	23µM*	4%
CCCOc1ccc(/C=N/NC(=S)Nc2ccccc2[N+](=O)[O-])c(O)c1	?	5.2µM*	?	-19%	5.8µM*	?
CCNc1nc(N)nc(-c2cc(Cl)ccc2O)n1	?	21µM*	i	6%	?	81%
CC(C)c1ccc(NC(=O)CN2CCN(c3ccccn3)CC2)cc1	-6%	-11%	i	-17%	-24%	6%
O=C(NCc1nc2ccccc2[nH]1)C1=C[C@H](c2ccccc2)C[C@H](OCc2ccc(CO)cc2)O1	-11%	?	?	-2%	?	6%
COc1cc2cc(C(=O)NC(C)c3cccc4ccccc34)c(N)nc2cc1OC (centres undefined)	·	16µM*	i	·	26µM*	?
COC(=O)C[C@H]1c2ccccc2S(=O)(=O)N1c1ccc(N(C)C)cc1	-2%	10µM*	·	5%	?	·
SMILES	TGFb inhibitor	DT40 TDP1 no CPT	S2 tox	HepG2 tox	TDP1 cell CPT	ATXN2 expr inh
COc1ccccc1Nc1cc(C(=O)NC2CCCC2)c2ccccc2n1	3%	?	i	-2%	?	3%
O=C(NCC1COc2ccccc2O1)c1ccc(Cl)c(S(=O)(=O)N2CCCC2)c1 (centres undefined)	?	?	i	-4%	?	-13%
CS(=O)(=O)c1ncc(Cl)c(C(=O)Nc2ccc(OC(F)F)cc2)n1	?	1.2µM*	?	-96%	0.82µM*	?
Cc1ccc(S(=O)(=O)N2CCOCC2)cc1NC(=O)COC(=O)CCC(=O)c1ccc(F)cc1	0%	5%	i	-1%	10%	5%
O=C1C(=O)N(Cc2cccs2)c2ccccc21	-4%	5.2µM*	i	4%	4.6µM*	-13%
COc1cc(NC(=O)c2cc(OC)c(OC)c(OC)c2)cc(-n2cnnn2)c1	4%	?	i	-1%	-3%	4%
CN(CC(=O)Nc1cccc(F)c1)C(=O)c1ccc2c(c1)S(=O)(=O)N=C1CCCCCN12	-21%	1%	i	6%	4%	2%
COc1ccc(Nc2nc(C)cc(=O)[nH]2)cc1	15%	-6%	i	-3%	-4%	1%
COc1cccc(CCC(=O)Nc2cc3c(cc2C(=O)O)OCCCO3)c1OC	5%	-1%	?	13%	-1%	8%
O=C(c1ccco1)N1CCN(c2nc(C3CC3)nc3c2nnn3Cc2ccccc2Cl)CC1	?	?	i	-20%	?	-37%
CCOC(=O)c1ccc(N2C(=O)c3[nH]nc(-c4ccc(C)cc4)c3C2c2cccs2)cc1 (centres undefined)	?	16µM*	?	-27%	16µM*	?
COc1ccc(C(=O)Nc2c(-c3cccs3)c(=O)c3ccccc3n2C)cc1	1%	21µM*	?	-17%	23µM*	-16%
CCN(C[C@H]1N[C@@](Cc2ccccc2)(C(=O)OC)[C@H]2C(=O)N(Cc3ccccc3)C(=O)[C@@H]12)C(=O)Nc1ccc(C(F)(F)F)cc1	?	3.7µM*	?	0%	2.6µM*	?
COc1cccc(N2CCN(C(=O)CCCCCn3c(=S)[nH]c4cc5c(cc4c3=O)OCO5)CC2)c1	3%	?	?	-18%	21µM*	-31%

Source: PubChem (National Center for Advancing Translational Sciences (NCATS))
